Most compounds without a hit are left out; they make up all but 3% or so of the library.
LDHA inh – blocks human lactate dehydrogenase A; actives 0.15% (n = 480,000); activity change, % (values are at about 110 or 230 µM); purified LDHA, NADH/diaphorase-resazurin fluorescence; hits give low values; P00338; in the data active means activity change below about -30%; inconclusive means mostly about -25% to -30%
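Human LDH5 (2 nM) was incubated with 0.06 mM NADH and 0.2 mM pyruvate for 5 min at room temperature in Tris pH 7.4. Remaining NADH was coupled through diaphorase/resazurin, and resorufin fluorescence was read at 0 and 20 min.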
ClpP mod – qHTS Assay for Activators of ClpP | purified B. subtilis ClpP, FRET peptide cleavage, 20 min | actives 1.9% (n = 340,000) | ATP-dependent Clp protease proteolytic subunit (Bacillus subtilis (strain 168)), P80244 | Potency, µM (doses to about 57.5 µM); active means well fitted falling curve with a large enough effect; inconclusive means small, poorly fitted or top-dose-only effect; inactive means no such curve, though single readings can be large or run the other way; further: the source files actives as falling curves though it sought activators and does not explain the sign; nearly all actives have a fitted effect of over 65% in size
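Purified B. subtilis ClpP, 10 microg/mL final in Tris/HCl pH8 with KCl, BSA, glycerol and Tween-20, cleaved an Abz/nitrotyrosine-quenched decapeptide. Fluorescence (ex 320, em 430) was read at 0 and 20 min at room temperature. Delta was normalized to 5.8 microM ADEP and DMSO/no-enzyme controls.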
KCNH2 WT inh – inhibitors of human wildtype KCNH2 potassium channel; activity change, % at 1.84 µM; AID 720551; Q12809; U2OS, BacMam KCNH2, thallium flux FluxOr; hits give low values; actives 0.37% (n = 340,000);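 active means maximum activity change below -70%; inconclusive means maximum activity change between -70% and -50%; inactive means maximum activity change above -50%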
Target sequence (Q12809 whole entry, looked up): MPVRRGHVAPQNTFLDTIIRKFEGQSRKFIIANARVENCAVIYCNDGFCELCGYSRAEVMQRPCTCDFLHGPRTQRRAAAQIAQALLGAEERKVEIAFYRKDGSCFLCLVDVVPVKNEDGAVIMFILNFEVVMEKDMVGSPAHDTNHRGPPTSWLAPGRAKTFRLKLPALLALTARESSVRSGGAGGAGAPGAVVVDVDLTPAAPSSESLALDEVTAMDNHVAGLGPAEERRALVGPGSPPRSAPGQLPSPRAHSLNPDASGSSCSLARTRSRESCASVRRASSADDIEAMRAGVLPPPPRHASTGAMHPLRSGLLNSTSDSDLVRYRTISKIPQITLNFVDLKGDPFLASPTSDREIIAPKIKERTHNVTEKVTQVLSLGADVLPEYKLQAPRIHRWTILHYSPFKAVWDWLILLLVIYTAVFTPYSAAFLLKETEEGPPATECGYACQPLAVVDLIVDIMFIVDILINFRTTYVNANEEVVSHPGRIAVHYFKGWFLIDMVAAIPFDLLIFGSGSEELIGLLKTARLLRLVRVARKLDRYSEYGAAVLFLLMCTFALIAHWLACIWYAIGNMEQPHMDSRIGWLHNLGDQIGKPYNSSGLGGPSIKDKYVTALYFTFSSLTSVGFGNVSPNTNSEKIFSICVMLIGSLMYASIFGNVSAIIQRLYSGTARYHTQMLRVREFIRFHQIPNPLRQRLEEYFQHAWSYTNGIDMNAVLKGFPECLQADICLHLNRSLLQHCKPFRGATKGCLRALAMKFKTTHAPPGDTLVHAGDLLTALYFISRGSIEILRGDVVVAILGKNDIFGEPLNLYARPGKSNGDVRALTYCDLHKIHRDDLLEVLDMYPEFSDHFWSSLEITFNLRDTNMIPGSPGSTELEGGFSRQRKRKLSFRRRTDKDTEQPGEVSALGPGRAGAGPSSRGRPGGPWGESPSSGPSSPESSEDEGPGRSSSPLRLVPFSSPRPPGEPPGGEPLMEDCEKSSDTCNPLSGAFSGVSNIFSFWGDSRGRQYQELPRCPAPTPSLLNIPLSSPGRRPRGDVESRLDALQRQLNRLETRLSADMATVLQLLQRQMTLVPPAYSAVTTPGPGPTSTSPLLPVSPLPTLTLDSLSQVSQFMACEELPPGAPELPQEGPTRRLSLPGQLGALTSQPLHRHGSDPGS
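U2OS cells transduced with wild-type KCNH2 virus are loaded with FluxOr dye for 45 min, and thallium flux is measured in kinetic reads before and after stimulation buffer. Rate constants are normalized to DMSO controls.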
BCR signal inh – chronic active BCR signaling inhibition | ABC-DLBCL IkBa-CBG/CBR reporter, luminescence ratio, 4 h | Potency, µM (top dose mostly 46.1 µM), actives largely listed as inhibitors | actives 0.05% (n = 340,000); active means well fitted inhibition curve with a large enough effect in the signal ratio, with a control signal flat, not every such curve was filed as active; inconclusive means small, poorly fitted or top-dose-only effect, or effect the other way, or a change in a side signal; the % refers to the signal ratio
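Concentration-response series (up to 46 uM) were applied to TMD8 dual-reporter cells for 4 h at 37C with doxycycline. Green/red ratio, after filter-overlap correction, defined %Activity; red signal alone was normalised to basal cells and zero luminescence.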
12-LOX inh – inhibitors of human 12S-lipoxygenase ALOX12; AID 1671190; actives 1.1% (n = 580,000); Potency, µM (highest dose often 108 µM), most hits filed as inhibitors; purified 12hLO, xylenol orange hydroperoxide absorbance; P18054; active means well fitted inhibition curve with a large enough effect; inconclusive means small, poorly fitted or top-dose-only effect, or another doubt; inactive means no such curve, though single readings can be large or run the other way
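Purified human 12hLO (150 nM final) in 25 mM Hepes, 0.01% Triton X-100, pH 7.0 was preincubated 15 min at room temperature with compound. Then 40 uM arachidonic acid was added, 30 min. Hydroperoxide was read by Fe-XO absorbance ratio 573/405 nm.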
KCNH2 3.1 block – KCNH2 3.1 (human) potassium channel inhibition. U2OS KCNH2 3.1, thallium flux FluxOr; hits give low values. activity change, % (tested at about 1.8 µM). actives 0.95% (n = 340,000). AID 720553;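 active means maximum activity change below -70%; inconclusive means maximum activity change from -70% to -50%; inactive means maximum activity change above -50%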;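 further: thallium influx rate constant from kinetic fluorescence after stimulation buffer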
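Steps: virus added to U2OS suspension (4 h, RT, dark); medium with 10% FBS added, cells plated, 37 C overnight; FluxOr/Red40 loading buffer 45 min RT; stimulation buffer, 2 min kinetic read; rate constant normalized.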
Numbers stand for hits; n = inactive; u = inconclusive; x = not tested or not shown; ! = not active in a repeat; [ ] = remark or other dose.

SMILES | LDHA inh | ClpP mod | KCNH2 WT inh | BCR signal inh | 12-LOX inh | KCNH2 3.1 block
N#CCCN1CCN(S(=O)(=O)c2ccc3c(c2)CCC3)CC1 | n | n | n | n | n | n
Cc1ccc(C(=O)c2ccc(-c3ccccc3)cc2)cc1 | n | x | x | x | n | x
O=C(N/N=C/c1ccc([N+](=O)[O-])o1)c1cc2ccccc2o1 | -70 | n | n | n | n | n
O=C1c2ccccc2C(=O)C1c1ccnc2ccccc12 | n | n | n | n | n | n
COc1ccc(-n2c3c(c(=O)[nH]c2=O)C(NS(=O)(=O)c2ccc(Cl)cc2)(C(F)(F)F)C(=O)N3)cc1 (centres undefined) | n | x | -98 | n | n | n
CS(=O)(=O)c1ccc(OCCOc2ccc(F)cc2)cc1 | n | x | x | x | n | x
Cc1ccc(C)c(NC(=O)c2ccccc2NS(=O)(=O)c2cc([N+](=O)[O-])ccc2C)c1 | n | n | n | u | n | n
CCCCS(=O)(=O)CC(O)CSc1nc(-c2ccc(C)cc2)cc(-c2ccccc2)c1C#N (centres undefined) | n | 3.55µM | x | x | n | x
Brc1ccc(-c2cc3ccccn3c2)cc1 | n | x | x | x | 14µM | x
O=C(NCCCn1ccnc1)c1ccc(-c2ccccc2)cc1 | n | n | n | n | n | n
CCn1c(NCCCO)nc2c(c1=O)C(C)(CC)Cc1ccccc1-2 (centres undefined) | n | n | n | n | n | n
COc1ccc(O)c(C(=O)c2cc(SCC(=O)O)c3nc4sc5c(c4c(=O)n3c2)CCCC5)c1 | n | x | n | n | 35µM | n
Cc1ccc(NC(=S)N/C(=N/S(=O)(=O)c2ccccc2)c2ccccc2)cc1 | n | n | n | u | 35.5µM! | n
CC1(C)Cc2nc3sc4c(N(CCO)CCO)ncnc4c3cc2CO1 | n | 14.1µM | n | n | n | n
COc1ccc(CC(=O)N2N=C(c3ccccc3)CC2(O)C(F)(F)F)cc1 (centres undefined) | n | x | x | x | u | x
CC1CN(c2cc(-c3ccccc3)c3ccccc3n2)CC(C)O1 (centres undefined) | n | 25µM | n | u | n | n
CC(C)(C)c1ccc(C(=O)N/N=C2\C3CN4CCN(C3)CC2(c2ccccc2)C4)cc1 | n | 22µM | n | n | n | n
O=C1OC(c2ccccc2)(c2ccccc2)c2ccccc21 | n | x | n | x | n | n
COc1cc(NC(=O)N2c3ccccc3Sc3ccccc32)c(C(=O)O)cc1OC | n | n | n | u | 20µM | n
COC(=O)Cc1[nH]nc2c1C(C1C=CCCC1)C(C#N)=C(N)O2 (centres undefined) | n | 7.1µM | n | u | n | n
O=C1NCc2ccccc2CC12CCCN(Cc1ccnc3ccccc13)C2 (centres undefined) | x | x | x | x | 22µM | x
COc1cccc(OC)c1C(=O)Nc1ccc2oc(-c3ccncc3)nc2c1 | n | x | x | x | n | x
O=C(/C(Br)=C/Nc1ccc(Cl)cc1Cl)C(F)(F)F | n | x | x | x | u | x
N#Cc1c(N2CCN(c3ccc([N+](=O)[O-])cc3)CC2)[n+](=O)c2ccc(Cl)cc2n1[O-] | n | n | u | x | n | -96.5
C=CCNC(=O)CSc1ncc2c(n1)-c1c(csc1SC)CC2 | n | 32µM | n | n | u | n
SMILES | LDHA inh | ClpP mod | KCNH2 WT inh | BCR signal inh | 12-LOX inh | KCNH2 3.1 block
CC(C)=CCc1c(O)cc2c(c1O)C(=O)CC(c1ccccc1)O2 (centres undefined) | n | n | n | x | n | n
Cc1ccc(NC(=O)CN2C(=O)N/C(=C\c3cn(-c4cccc(C(=O)O)c4)cn3)C2=O)cc1 | n | x | x | x | x | x
COc1ccccc1C(=O)Nc1ccnn1C1CCN(C)CC1 | n | n | n | n | n | n
CC(=O)Nc1ccc(OCC(O)Cn2cccn2)cc1 (centres undefined) | n | n | n | n | n | -201
CN(CC(=O)Nc1ccccc1Cl)CC(=O)N(CCC#N)c1ccccc1F | n | x | x | x | u | x
CCC1C(=O)CC(c2ccc([N+](=O)[O-])cc2)NC1c1ccc([N+](=O)[O-])cc1 (centres undefined) | n | n | n | n | n | -79
COc1ccc(CNCCc2ccc(Cl)cc2)cc1OCc1ccccc1 | n | n | n | u | x | -71
CCCCSc1oc(-c2ccco2)nc1S(=O)(=O)c1ccc(F)cc1 | n | x | x | x | 7.94µM | x
COCCN(Cc1cc2ccc(C)cc2[nH]c1=O)S(=O)(=O)c1ccccc1 | n | x | -218 | u | n | n
C=CCn1c(N2CCN(Cc3cccc(Cl)c3)CC2)nc2c1c(=O)[nH]c(=O)n2C | n | x | x | x | n | x
Fc1cccc(CCN2C(=S)NC[C@@H]2Cc2ccccc2)c1 | n | n | n | n | u | n
COc1ccc2ccc(OC(=O)CCNC(=O)C(C)(C)C)cc2c1 | n | x | x | x | u | x
COC(=O)c1ccccc1NC(=O)NCc1ccccn1 | n | 28µM | n | u | n | n
Cc1cccc([C@@H]2[C@@H]3C(=O)N(Cc4ccccc4)C(=O)[C@@H]3[C@]3(C)C(=O)N(c4cccc(Cl)c4)C(=O)N23)c1 | n | n | n | u | n | -74
Cc1nc(NC(=O)Cn2ccc(=O)n(C)c2=O)sc1C | n | x | x | x | n | x
COc1ccccc1CC(=O)Nc1ccc(O)cc1C(=O)O | n | 18µM | n | n | u | n
COc1ccc(N2CCN(C(=O)c3cc(-c4ccc(F)cc4)[nH]c3C)CC2)cc1 | n | n | -88 | u | n | -83
O=C(CN1C(=O)NC(c2ccccc2Cl)C2=C1COC2=O)Nc1ccc(F)c(Cl)c1 (centres undefined) | x | x | x | x | n | x
CN(C)C(=O)NCC(=O)N1C[C@@H](C(=O)O)[C@H](c2ccc3c(c2)OCO3)C1 | x | x | x | x | n | x
Cc1oc2c(CN3CCOCC3)c(O)ccc2c(=O)c1-c1ccccc1 | n | 28µM | n | u | n | n
CC1N(C(=O)N(C)C)CCN1S(=O)(=O)c1ccccc1 (centres undefined) | n | x | n | n | n | n
Clc1ccc(N/N=C/c2c(Cl)cccc2Cl)cc1Cl | n | x | x | x | u | x
O=C(CCn1ccc2ccccc21)N1CCN(S(=O)(=O)c2ccccc2F)CC1 | n | x | x | x | n | x
CC(Sc1ccccc1Cl)C(=O)NC1CCCC1 (centres undefined) | n | x | x | x | n | x
Cc1ccc(CNC(=O)Nc2c(NC3CCCC3)c3ccccc3oc2=O)cc1 | n | x | x | x | u | x
O=C(Nc1cc(Br)ccc1I)C1CC2CCC1C2 (centres undefined) | n | x | x | x | u | x
Clc1cccc(Cl)c1C1Nc2cccc3cccc(c23)N1 | n | x | n | u | u | -97
COc1ccccc1N1C(=N)S/C(=C\c2ccc(-c3ccccc3C(=O)O)o2)C1=O | n | n | n | u | n | x
O=C(c1cc2c(s1)CCCCC2)N1CCN(c2nccs2)CC1 | n | x | x | x | n | x
Cc1noc(C)c1C(=O)OCC(=O)NCCc1ccc(S(N)(=O)=O)cc1 | n | n | n | n | u | -84

Screening results as filed in PubChem.
